RGS12 GoLoco inh – RGS12 GoLoco-Gai1 interaction inhibition. Gai1:RGS12 GoLoco peptide FP, rhodamine, 10 min. hit rate 0.44% among 230,000. Potency, µM (series often up to 61.6 µM), most hits filed as inhibitors. P63096; active = well fitted inhibition curve with a large enough effect, not every such curve was filed as active; inactive = no such curve, though single readings can be large or run the other way; also: nearly all actives have a fitted effect of over 30% in size
Target sequence (P63096 whole entry, looked up): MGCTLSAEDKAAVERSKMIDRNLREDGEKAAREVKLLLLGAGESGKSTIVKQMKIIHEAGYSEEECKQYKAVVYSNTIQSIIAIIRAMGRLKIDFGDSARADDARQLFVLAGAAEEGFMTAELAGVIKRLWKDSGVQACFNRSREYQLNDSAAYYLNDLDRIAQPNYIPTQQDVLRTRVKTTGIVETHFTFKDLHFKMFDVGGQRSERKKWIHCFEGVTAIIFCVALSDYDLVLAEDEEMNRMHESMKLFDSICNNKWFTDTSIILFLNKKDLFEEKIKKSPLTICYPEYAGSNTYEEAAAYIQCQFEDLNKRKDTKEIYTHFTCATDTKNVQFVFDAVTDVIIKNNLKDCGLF
TR SRC2 fluor cs – counter-screen for TRb-SRC2 inhibitors: fluorescence interference. TRb/SRC2 Texas Red total fluorescence interference. Potency, µM (series often up to 106 µM). hit rate 0.29% among 280,000; active = well fitted curve in either direction with a large enough effect; inconclusive = small, poorly fitted or top-dose-only effect
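Human TRb ligand-binding domain at 0.6 uM with 20 nM Texas Red SRC2 peptide in Tris buffer containing 1 uM T3 and 5% DMSO, incubated with compound 5 h at ambient temperature. Total fluorescence (555/632 nm) calculated as parallel + 2 × perpendicular.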
Coupling enz – counter-screen for Giardia aldolase inhibitors: coupling enzyme system; coupling enzyme system counterscreen, AmpLite Red fluorescence; activity change, negative = inhibition, % at 58.2 µM, hits read low; AID 2472; hit rate 0.67% among 290,000; in the data active = activity change below about -30%
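Counterscreen lacking aldolase: glyceraldehyde-3-phosphate coupling-enzyme reagent preincubated 10 min at RT with compound (at 57.5 uM final), then substrate/coupling system with AmpLite Red added; fluorescence read at 525/598 nm after 20 min RT.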
TRb-SRC2 inh – inhibitors of human thyroid hormone receptor beta-SRC2 interaction; TRbeta-SRC2 peptide binding, fluorescence polarization; receptor liganded with 1 µM T3; P10828; hit rate 0.065% among 280,000; Potency, µM (titrated, usually from 106 µM), actives largely listed as inhibitors; AID 1469; active = well fitted inhibition curve with a large enough effect; inconclusive = small, poorly fitted or top-dose-only effect, or effect the other way; also: nearly all actives have a fitted effect of over 50% in size
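A fluorescence polarization screen tested compounds at multiple concentrations against complex formation between 0.6 uM TRb ligand-binding domain and 20 nM Texas Red SRC2 peptide, with 1 uM T3 present; readout after 5 hr.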
Large screens that a line does not name were inactive; ! = not active in a repeat; [ ] = dose if it differs, or a comment. An excerpt weighted towards active compounds, which were near 0.93% of everything screened.

C1=CC2c3ccccc3NC(c3ccncc3)C2C1 (configuration not stated)	Coupling enz -41
Cc1cc(O)c(-c2ccnc3cc(-c4ccccc4)nn23)cc1Cl	TR SRC2 fluor cs 11µM[quencher] (no result: RGS12 GoLoco inh, Coupling enz)
CC1CCN(c2nc3c(S(=O)(=O)c4cccc(Cl)c4)nnn3c3ccsc23)CC1	none (no result: RGS12 GoLoco inh, Coupling enz)
N#C/C(=C\c1ccc(N2CCOCC2)c([N+](=O)[O-])c1)c1nc2ccccc2[nH]1	none
CCN(C(=O)CSc1nnc(-c2cc3occc3n2C)n1-c1ccccc1C)c1cccc(C)c1	none (no result: RGS12 GoLoco inh, Coupling enz)
CC(C)CCNC(=O)c1ccc2nc(CCc3ccccc3)oc2c1	none (no result: RGS12 GoLoco inh, Coupling enz)
CCCCCCCCCCCCC/C=C/[C@@H](O)[C@@H](N)CO	TR SRC2 fluor cs inconclusive
Cc1cc(O)c(C=O)c2c1C(=O)Oc1c(CO)c(O)c3c(c1O2)C(O)OC3=O (configuration not stated)	RGS12 GoLoco inh 11µM, TR SRC2 fluor cs 11µM[quencher], TRb-SRC2 inh inconclusive
COC(=O)C1=CO[C@@H](C)[C@@H]2CN3CCc4c([nH]c5ccccc45)[C@@H]3C[C@H]12	Coupling enz -31 (no result: RGS12 GoLoco inh)
O=c1cc(-c2ccc(O)cc2)oc2c(O)c(O)c(O)c(O)c12	Coupling enz -66
COc1ccc(CCNC(=O)CSc2nnc(-c3ccc(C)cc3)c(-c3ccc(C)cc3)n2)cc1OC	none (no result: RGS12 GoLoco inh, Coupling enz)
CC1=C(CC(=O)c2ccc(Cl)cc2)C(=O)c2ccccc2C1=O	Coupling enz -40
Cc1cc(-c2ccccc2)n2nc(-c3cccc(Br)c3)cc2n1	none (no result: RGS12 GoLoco inh, Coupling enz)
O=C(O)C1Nc2c(O)cc(Cl)c([N+](=O)[O-])c2C2C=CCC12 (configuration not stated)	RGS12 GoLoco inh 10µM, TR SRC2 fluor cs 13µM[quencher], TRb-SRC2 inh inconclusive
O=c1[nH][nH]c(=S)n1C1CCCCC1	Coupling enz -39
COc1cc(C=O)c([N+](=O)[O-])cc1OC	Coupling enz -61
Cc1c2cc(O)c(=O)cc-2oc2cc(O)c(O)cc12	RGS12 GoLoco inh 7.9µM, Coupling enz -54!
O=C1CCCc2c1sc1nc3n(c(=O)c21)CCCCC3	none
O=C(Nc1ccc(N2CCOCC2)c(Cl)c1)c1ccc(Br)o1	Coupling enz -32
CCc1ccccc1NC(=O)Cn1c(=O)nc(-c2ccccc2)c2ccccc21	none (no result: RGS12 GoLoco inh, Coupling enz)
COc1ccccc1CNC(=O)CCn1c(=O)c2ccccc2n(CC(=O)Nc2ccc(C)cc2C)c1=O	none (no result: RGS12 GoLoco inh, Coupling enz)
Cc1c(N(C)CS(=O)(=O)O)c(=O)n(-c2ccccc2)n1C	RGS12 GoLoco inh 28µM!
COc1ccc(-c2cccc(NS(=O)(=O)c3ccc(NC(C)=O)cc3)c2)nn1	none (no result: RGS12 GoLoco inh, Coupling enz)
O=C(Nc1ccc(F)cc1Cl)C1CCN(c2ncnc3c2nc2n3CCCCC2)CC1	none (no result: RGS12 GoLoco inh, Coupling enz)
O=C(O)c1c(C(=O)O)c2ccccc2[nH]c1=O	Coupling enz -33
Cc1cc2cc(C(c3nnnn3Cc3ccccc3)N3CCc4ccccc43)c(=O)[nH]c2cc1C (configuration not stated)	Coupling enz -45
COc1ccc(N2C(=O)C(CC(=O)Nc3ccc(Cl)cc3)N(Cc3ccc4c(c3)OCO4)C2=O)cc1 (configuration not stated)	none (no result: RGS12 GoLoco inh, Coupling enz)
COc1cc2[nH]c(Cl)c([N+](=O)[O-])c2cc1OC	Coupling enz -48
O=c1cc(-c2ccc(O)cc2O)oc2ccccc12	none
COc1ccc(-n2cccc2/C=C2/NC(=O)N(c3cccc(Cl)c3)C2=O)cc1	RGS12 GoLoco inh 3.5µM
CNC(=S)NNc1nncc2ccccc12	none
Brc1cc2c(cc1C1Nc3ccccc3C3C=CCC31)OCO2 (configuration not stated)	none
CCOCCCn1c(=O)c(NC(=O)c2ccc(OCC)cc2)c2n(c1=S)CCCCC2	none
O=C1c2ccccc2C(=O)c2c(NC3CCCCC3)ccc(Nc3ccc(S(=O)(=O)O)cc3)c21	RGS12 GoLoco inh 3.5µM (no result: TR SRC2 fluor cs, Coupling enz, TRb-SRC2 inh)
O=C(Nc1ccccc1O)c1ccc2c(c1)C(=O)N(N1C(=O)c3ccccc3C1=O)C2=O	none (no result: RGS12 GoLoco inh, TR SRC2 fluor cs, TRb-SRC2 inh)
CCCCCCCCCCCC[N+](C)(C)C	none (no result: RGS12 GoLoco inh, Coupling enz)
Cc1ccc2oc(C(=O)Nc3ccc(S(=O)(=O)Nc4nc(C)cc(C)n4)cc3)cc(=O)c2c1	TR SRC2 fluor cs 32µM[quencher] (no result: RGS12 GoLoco inh, Coupling enz)
Cc1ccc(-c2nc3cccnc3s2)cc1NC(=O)Cc1ccccc1	TR SRC2 fluor cs 100µM[quencher] (no result: RGS12 GoLoco inh, Coupling enz)
C=C(C)C(=O)OCCN(C)C	none (no result: RGS12 GoLoco inh, Coupling enz)
CC1=CC(C)(C)N2C(=O)C(=Nc3ccc(O)cc3)c3cccc1c32	Coupling enz -45, TRb-SRC2 inh 35µM
COc1ccc(-c2cn3cc(C)ccc3n2)cc1F	Coupling enz -34
COc1cccc(-c2cn3c(n2)sc2cc(C(=O)NCCc4ccc(OC)c(OC)c4)ccc23)c1	none (no result: RGS12 GoLoco inh, Coupling enz)
COc1cccc(/C=N/NC(=O)c2c(C)nc3ccc(Br)cn23)c1	Coupling enz -33
c1csc(CNc2ccc3c(c2)OCCO3)c1	Coupling enz -31
O=C(NCCC1=CCCCC1)c1ccc2c(c1)sc1nc(-c3ccc(F)cc3)cn12	none (no result: RGS12 GoLoco inh, Coupling enz)
O=C1CSC(=S)N1/N=C/c1ccc(O)c(O)c1O	Coupling enz -59
Cc1ccc(OCC(=O)NCC2(N3CCN(C)CC3)CCCCC2)cc1	none (no result: RGS12 GoLoco inh, Coupling enz)
COc1ccc(N2C(=O)[C@@H]3[C@H](C2=O)[C@H](C(=O)c2ccc(OC(C)=O)cc2)N2N=CC=C[C@@H]32)cc1	none
CCOc1cc(CNc2ccc(O)cc2)cc(Br)c1OCc1ccccc1F	TR SRC2 fluor cs inconclusive, Coupling enz -56, TRb-SRC2 inh 32µM
O=C(Nc1ccccc1N1CCOCC1)c1cc2ccccc2o1	none (no result: RGS12 GoLoco inh, TR SRC2 fluor cs, TRb-SRC2 inh)
CN1CCc2cc3c(c4c2[C@H]1[C@H](O)c1ccccc1-4)OCO3	Coupling enz -32
O=C(CSc1nc2c([nH]c3ccccc32)c(=O)n1-c1cccc(Cl)c1)N1CCc2ccccc21	none (no result: RGS12 GoLoco inh, Coupling enz)
Nc1cc(S(=O)(=O)O)cc2ccc(S(=O)(=O)O)cc12	none (no result: TR SRC2 fluor cs, Coupling enz, TRb-SRC2 inh)
NC(=O)c1nc(Nc2ccccc2)sc1NC(=O)c1ccccc1Br	none (no result: RGS12 GoLoco inh, Coupling enz)
CN(C)c1ccc2c(-c3ccccc3)c3ccc(=[N+](C)C)cc-3oc2c1	TR SRC2 fluor cs 0.89µM[fluorescent], TRb-SRC2 inh 0.1µM (no result: RGS12 GoLoco inh)
NC(=O)c1ccc(Oc2cccc3cccnc23)c([N+](=O)[O-])c1	none
COc1cc2ccccc2cc1C(=O)Nc1ccc2oc(-c3cccc(C)c3)nc2c1	TR SRC2 fluor cs 3.2µM[quencher], TRb-SRC2 inh inconclusive (no result: RGS12 GoLoco inh, Coupling enz)
COc1ccc(C(=O)N/N=C/c2ccc(N3CCOCC3)o2)cc1OC	Coupling enz -35
CC(NC(=O)Nc1ccc(O)cc1)(C(F)(F)F)C(F)(F)F	Coupling enz -33, TRb-SRC2 inh 35µM
O=C(C1CCC1)N1CCc2cc(S(=O)(=O)NCc3ccc(F)cc3)ccc21	none (no result: RGS12 GoLoco inh, Coupling enz)
c1ccc(C(c2nnnn2C2CCCCC2)N2CCc3ccccc3C2)nc1 (configuration not stated)	Coupling enz -32
CCOC(=O)NN1C(=O)c2ccccc2NC1c1ccc(N(C)C)cc1 (configuration not stated)	TR SRC2 fluor cs 112µM[quencher]
CN1CC=C2C(C#N)=C(N)C(C#N)(C#N)C(c3ccsc3)C2C1 (configuration not stated)	none
